Source: PubChem (Broad Institute)
Shown is part of a subset that was picked to be rich in hits.
EZH2 inh = EZH2/PRC2 methyltransferase inhibitors, primary screen, biochemical, DELFIA time-resolved fluorescence, single point. Histone-lysine N-methyltransferase EZH2 (Homo sapiens), Q15910. PRC2 H3K27 methylation, DELFIA TRF, 1 h. inhibition, % at 12.5 µM. 0.35% of 57,000 active. AID 651548, 2012;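 active = mean inhibition of replicates at least 50% and every single replicate also reaching 50%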;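 note: dimethyl H3K27 on biotinylated H3 21-44 peptide detected by antibody; plate controls were median neutral control wells for no effect and median positive control wells for full effect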
Active calls of the source: *.

`CO[C@@H]1CN(C)C(=O)c2ccc(NC(=O)Nc3cccc(F)c3)cc2OC[C@@H](C)N(C(=O)Nc2cccc(F)c2)C[C@H]1C` gave EZH2 inh -18.6.
`COC(=O)c1ccccc1NC(=O)c1ccc(NC(=O)COc2ccccc2)cc1` gave EZH2 inh 9.7.
`C[C@H](CO)N1C[C@H](C)[C@@H](CN(C)Cc2ccccc2)Oc2c(NS(=O)(=O)c3ccc(Cl)cc3)cccc2C1=O` gave EZH2 inh -5.7.
`CO[C@@H]1CN(C)C(=O)c2ccc(NS(=O)(=O)c3ccccc3)cc2OC[C@H](C)N(Cc2ccccn2)C[C@@H]1C` gave EZH2 inh -6.3.
Screening COC(=O)c1ccc(NC(=O)CCC(=O)c2ccc(C)cc2C)cc1 returned EZH2 inh 10.3.
COc1ccc(NC(=O)N(C)C[C@H]2OCc3ccccc3-c3ccccc3C(=O)N([C@@H](C)CO)C[C@H]2C)c(OC)c1 was read as EZH2 inh -26.3.
`O=C1c2cccc3cccc(c23)N1Cc1ccc(F)cc1Cl` gave EZH2 inh 59.8*.
CN(CC(=O)Nc1cccc(Cl)c1)S(=O)(=O)c1ccc2ccccc2c1 was read as EZH2 inh 41.8.
For C[C@@H]1CN([C@@H](C)CO)S(=O)(=O)c2ccc(C#CC3CC3)cc2O[C@@H]1CN(C)CC1CCOCC1 the results were EZH2 inh -16.7.
`C=CCOC(=O)C1=C[C@H](c2coc3ccccc3c2=O)C[C@H](OCc2ccc(CO)cc2)O1` gave EZH2 inh 0.1.
For C[C@@H]1CN([C@H](C)CO)S(=O)(=O)c2ccc(C#CC(C)(C)O)cc2O[C@H]1CN(C)C(=O)CN(C)C the results were EZH2 inh -20.7.
Screening COc1ccc(C)cc1NC(=O)CN1C(=O)c2cccc3cccc1c23 returned EZH2 inh -8.2.
Screening COC(=O)c1ccccc1NC(=O)c1ccc(COc2ccccc2)o1 returned EZH2 inh 53.2*.
`O=C(C[C@H]1C=C[C@H](NC(=O)c2cccnc2)[C@@H](CO)O1)NCCN1CCCCC1` gave EZH2 inh 0.2.
For CO[C@H]1CN(C)C(=O)c2cc(NS(=O)(=O)CC(F)(F)F)ccc2OC[C@@H](C)N(C(=O)c2ccc3c(c2)OCO3)C[C@H]1C the results were EZH2 inh 9.0.
COc1cccc(C#Cc2cnc3c(c2)C(=O)N([C@@H](C)CO)C[C@@H](C)[C@@H](CN(C)C(=O)C2CCCCC2)O3)c1 was read as EZH2 inh -10.0.
CCCN(C)C[C@@H]1OCCCC[C@@H](C)Oc2ccc(NC(=O)Nc3c(C)noc3C)cc2C(=O)N([C@H](C)CO)C[C@@H]1C was read as EZH2 inh -20.8.
Screening O=[N+]([O-])c1ccc(OCc2nc(-c3cccnc3)no2)cc1 returned EZH2 inh 3.0.
`C=CCOC(=O)C1=C[C@H](c2csc3ccccc23)C[C@H](OCc2ccc(CO)cc2)O1` gave EZH2 inh 59.2*.
For CC1(C)CC[C@]2(C(=O)O)CC[C@]3(C)C(=CCC4[C@@]5(C)CC[C@H](O[C@@H]6OC[C@H](O)[C@H](O)[C@H]6O)[C@@](C)(CO)C5CC[C@]43C)C2C1 (stereo not given in full) the results were EZH2 inh -12.0.
Screening C[C@@H]1CN([C@@H](C)CO)S(=O)(=O)c2ccc(-c3ccccc3)cc2O[C@H]1CN(C)Cc1ccccn1 returned EZH2 inh 11.3.
`O=C(NC1CC1)C1=C[C@H](c2csc3ccccc23)C[C@H](OCc2ccc(CO)cc2)O1` gave EZH2 inh 3.5.
For Cc1ccc(NC(=O)CCC(=O)c2ccc(Oc3ccccc3)cc2)cc1 the results were EZH2 inh 52.3*.
Screening COc1ccc(NC(=O)N[C@H]2CC[C@H](CCNC(=O)c3ccccc3F)O[C@@H]2CO)cc1 returned EZH2 inh -2.6.
CC(=O)CCC1C2C(O)C(C(C)C)C(OC(=O)/C=C/c3ccccc3)CC12C (stereo not given) was read as EZH2 inh -25.7.
For Cc1ccc(S(=O)(=O)N[C@H]2CC[C@@H](CCNC(=O)C3CCC3)O[C@@H]2CO)cc1 the results were EZH2 inh -2.3.
`COc1cccc(C#Cc2cnc3c(c2)C(=O)N([C@H](C)CO)C[C@@H](C)[C@H](CN(C)C(=O)C2CCCCC2)O3)c1` gave EZH2 inh 95.2*.
For Cc1ccc(/C=C/c2ccc(=O)n(Cc3ccccc3Cl)n2)cc1 the results were EZH2 inh 70.1*.
